# Reference: article PMC7862700, “An all-to-all approach to the identification of sequence-specific readers for epigenetic DNA modifications on cytosine”
# Columns and labels:
# Experiment in all cases: DAPPL (digital affinity profiling via proximity ligation, sequencing); 10 mM Tris-HCl pH 7.5, 50 mM NaCl, 1 mM DTT, 4% glycerol, room temperature, 30 min; GST-TFs on glutathione beads, 16-mer random dsDNA library, 0.1% formaldehyde crosslink after washing; high values mean tight binding
# Conditions in all cases: protein: recombinant; tags: N-terminal GST; dsDNA, one strand shown
# FEV = target: T1, FEV (Homo sapiens, UniProt Q99581 1-238)
# T1 sequence: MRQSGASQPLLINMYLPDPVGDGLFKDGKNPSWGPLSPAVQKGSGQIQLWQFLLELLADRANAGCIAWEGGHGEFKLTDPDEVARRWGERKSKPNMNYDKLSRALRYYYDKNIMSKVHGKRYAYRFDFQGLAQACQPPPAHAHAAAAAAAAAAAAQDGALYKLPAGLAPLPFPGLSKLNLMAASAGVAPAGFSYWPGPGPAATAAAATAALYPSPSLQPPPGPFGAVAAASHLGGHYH
# How it was run: (§1)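 Each value of binding signal is a hexamer's read frequency for a factor divided by the same hexamer's frequency in the tag-only sample. Barcoded, bead-captured GST fusions of human transcription factors made in yeast were pooled with that sample and incubated with 200 nmole of a random double-stranded 16-mer DNA library in Tris/NaCl/DTT/glycerol buffer at room temperature for 30 min. Washing, 0.1% formaldehyde crosslinking, proximity ligation, PCR and Illumina NextSeq500 sequencing followed.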
# ETV5 = ETV5 (Homo sapiens, UniProt P41161 1-510)
# Chain of ETV5 (P41161 whole entry): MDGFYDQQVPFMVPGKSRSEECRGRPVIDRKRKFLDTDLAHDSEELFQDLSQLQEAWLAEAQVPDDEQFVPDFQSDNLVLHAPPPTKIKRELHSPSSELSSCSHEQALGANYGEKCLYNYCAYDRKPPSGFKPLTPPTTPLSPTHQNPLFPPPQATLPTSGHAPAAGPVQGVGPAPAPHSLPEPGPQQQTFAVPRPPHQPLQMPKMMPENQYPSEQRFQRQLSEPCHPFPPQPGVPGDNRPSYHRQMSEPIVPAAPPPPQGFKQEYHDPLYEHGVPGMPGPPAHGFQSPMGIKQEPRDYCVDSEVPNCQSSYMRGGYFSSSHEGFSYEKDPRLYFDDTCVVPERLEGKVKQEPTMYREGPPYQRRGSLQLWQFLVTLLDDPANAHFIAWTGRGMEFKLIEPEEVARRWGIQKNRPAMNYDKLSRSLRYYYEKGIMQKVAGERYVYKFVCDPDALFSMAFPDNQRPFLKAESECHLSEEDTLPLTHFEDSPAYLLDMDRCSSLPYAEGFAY
# How it was run: as §1
# SPIC = target: T2, SPIC (Homo sapiens, UniProt Q8N5J4 1-248)
# T2 sequence: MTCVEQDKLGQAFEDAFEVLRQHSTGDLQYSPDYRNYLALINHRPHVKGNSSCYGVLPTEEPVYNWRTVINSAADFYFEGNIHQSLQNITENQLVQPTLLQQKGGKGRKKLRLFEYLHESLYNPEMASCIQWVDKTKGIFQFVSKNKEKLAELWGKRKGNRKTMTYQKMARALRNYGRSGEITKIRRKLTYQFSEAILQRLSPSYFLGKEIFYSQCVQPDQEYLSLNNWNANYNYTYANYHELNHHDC
# How it was run: as §1
# ELF4 = ELF4 (Homo sapiens, UniProt Q99607 1-663)
# Chain of ELF4 (Q99607 whole entry): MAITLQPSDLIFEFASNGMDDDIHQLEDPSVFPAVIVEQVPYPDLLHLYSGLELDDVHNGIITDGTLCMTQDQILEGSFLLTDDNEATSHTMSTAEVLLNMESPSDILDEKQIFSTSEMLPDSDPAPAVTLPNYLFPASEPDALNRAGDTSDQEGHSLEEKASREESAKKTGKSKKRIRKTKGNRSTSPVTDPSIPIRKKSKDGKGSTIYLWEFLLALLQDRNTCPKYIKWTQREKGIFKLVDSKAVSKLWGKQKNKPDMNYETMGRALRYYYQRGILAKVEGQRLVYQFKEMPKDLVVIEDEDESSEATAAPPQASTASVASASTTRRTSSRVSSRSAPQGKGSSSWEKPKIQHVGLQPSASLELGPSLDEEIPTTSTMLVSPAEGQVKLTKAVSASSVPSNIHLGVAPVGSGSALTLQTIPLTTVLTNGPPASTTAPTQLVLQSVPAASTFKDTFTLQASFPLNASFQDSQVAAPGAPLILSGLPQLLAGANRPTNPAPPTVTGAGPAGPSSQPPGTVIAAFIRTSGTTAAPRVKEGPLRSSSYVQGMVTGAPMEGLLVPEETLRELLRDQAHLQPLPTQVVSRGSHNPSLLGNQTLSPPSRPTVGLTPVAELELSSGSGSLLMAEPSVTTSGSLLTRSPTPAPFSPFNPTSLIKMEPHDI
# How it was run: as §1
# ELK4 = target: T3, ELK4 (Homo sapiens, UniProt P28324-2 1-405)
# T3 sequence: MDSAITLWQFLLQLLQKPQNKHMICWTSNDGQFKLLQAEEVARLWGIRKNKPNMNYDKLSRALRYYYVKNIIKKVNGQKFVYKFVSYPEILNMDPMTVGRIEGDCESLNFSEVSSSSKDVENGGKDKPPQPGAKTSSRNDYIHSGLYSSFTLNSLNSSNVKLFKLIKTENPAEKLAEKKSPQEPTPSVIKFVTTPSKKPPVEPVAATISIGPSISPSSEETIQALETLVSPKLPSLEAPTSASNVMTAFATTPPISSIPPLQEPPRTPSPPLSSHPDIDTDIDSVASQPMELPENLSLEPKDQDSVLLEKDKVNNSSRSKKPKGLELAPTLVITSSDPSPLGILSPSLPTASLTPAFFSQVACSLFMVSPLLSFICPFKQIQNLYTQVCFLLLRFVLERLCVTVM
# How it was run: as §1
# ETV2 = target: T4, ETV2 (Homo sapiens, UniProt O00321 1-342)
# T4 sequence: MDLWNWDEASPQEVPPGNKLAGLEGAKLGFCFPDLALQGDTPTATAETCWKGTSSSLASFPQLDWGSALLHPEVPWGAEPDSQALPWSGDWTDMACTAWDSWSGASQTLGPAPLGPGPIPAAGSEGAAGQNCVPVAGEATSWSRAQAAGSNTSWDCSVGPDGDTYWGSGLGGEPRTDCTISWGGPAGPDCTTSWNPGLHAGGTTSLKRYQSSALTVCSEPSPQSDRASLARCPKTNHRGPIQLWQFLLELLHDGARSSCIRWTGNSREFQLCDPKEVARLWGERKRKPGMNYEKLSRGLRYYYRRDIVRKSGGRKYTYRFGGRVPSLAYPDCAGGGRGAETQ
# How it was run: as §1
# ELF3 = target: T5, ELF3 (Homo sapiens, UniProt P78545 1-371)
# T5 sequence: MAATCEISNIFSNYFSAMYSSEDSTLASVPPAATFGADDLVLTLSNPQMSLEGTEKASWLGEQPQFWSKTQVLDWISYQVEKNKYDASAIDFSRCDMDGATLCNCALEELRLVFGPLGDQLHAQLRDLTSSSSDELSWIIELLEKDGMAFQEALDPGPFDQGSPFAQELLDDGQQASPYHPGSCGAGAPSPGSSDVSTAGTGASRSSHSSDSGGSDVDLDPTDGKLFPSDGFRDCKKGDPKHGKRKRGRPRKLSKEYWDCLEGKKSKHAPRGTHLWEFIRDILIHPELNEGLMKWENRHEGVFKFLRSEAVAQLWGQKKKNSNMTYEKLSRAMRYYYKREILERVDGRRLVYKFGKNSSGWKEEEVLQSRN
# How it was run: as §1
# ETV1 = ETV1 (Homo sapiens, UniProt P50549 1-477)
# Chain of ETV1 (P50549 whole entry): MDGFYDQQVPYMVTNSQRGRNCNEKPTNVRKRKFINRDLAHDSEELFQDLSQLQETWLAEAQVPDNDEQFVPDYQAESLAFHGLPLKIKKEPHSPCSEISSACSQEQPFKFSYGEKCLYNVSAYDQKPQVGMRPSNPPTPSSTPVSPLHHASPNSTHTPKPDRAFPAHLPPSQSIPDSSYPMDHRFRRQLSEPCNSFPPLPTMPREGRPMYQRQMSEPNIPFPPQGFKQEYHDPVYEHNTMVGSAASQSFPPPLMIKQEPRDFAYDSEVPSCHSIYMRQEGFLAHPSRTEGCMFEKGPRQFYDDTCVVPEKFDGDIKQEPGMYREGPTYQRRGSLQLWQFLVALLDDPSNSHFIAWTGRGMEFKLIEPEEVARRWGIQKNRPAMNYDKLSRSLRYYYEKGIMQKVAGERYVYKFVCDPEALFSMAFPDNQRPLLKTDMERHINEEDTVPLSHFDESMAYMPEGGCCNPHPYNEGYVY
# How it was run: as §1
Sequence,binding signal (FEV),binding signal (ETV5),binding signal (SPIC),binding signal (ELF4),binding signal (ELK4),binding signal (ETV2),binding signal (ELF3),binding signal (ETV1)
TGCTGT,"1.01 fold enrichment (6-mer frequency, TF over GST control)","1.06 fold enrichment (6-mer frequency, TF over GST control)","1.18 fold enrichment (6-mer frequency, TF over GST control)","1.06 fold enrichment (6-mer frequency, TF over GST control)","1.19 fold enrichment (6-mer frequency, TF over GST control)","1.15 fold enrichment (6-mer frequency, TF over GST control)","1.12 fold enrichment (6-mer frequency, TF over GST control)","1.17 fold enrichment (6-mer frequency, TF over GST control)"
CACTAC,"1.35 fold enrichment (6-mer frequency, TF over GST control)","1.3 fold enrichment (6-mer frequency, TF over GST control)","1.14 fold enrichment (6-mer frequency, TF over GST control)","1.27 fold enrichment (6-mer frequency, TF over GST control)","1.37 fold enrichment (6-mer frequency, TF over GST control)","1.34 fold enrichment (6-mer frequency, TF over GST control)","1.3 fold enrichment (6-mer frequency, TF over GST control)","1.21 fold enrichment (6-mer frequency, TF over GST control)"
GAAGTG,"1.88 fold enrichment (6-mer frequency, TF over GST control)","1.73 fold enrichment (6-mer frequency, TF over GST control)","2.01 fold enrichment (6-mer frequency, TF over GST control)","1.6 fold enrichment (6-mer frequency, TF over GST control)","1.32 fold enrichment (6-mer frequency, TF over GST control)","1.65 fold enrichment (6-mer frequency, TF over GST control)","1.65 fold enrichment (6-mer frequency, TF over GST control)","1.86 fold enrichment (6-mer frequency, TF over GST control)"
GGAAAC,"1.67 fold enrichment (6-mer frequency, TF over GST control)","1.43 fold enrichment (6-mer frequency, TF over GST control)","1.26 fold enrichment (6-mer frequency, TF over GST control)","1.2 fold enrichment (6-mer frequency, TF over GST control)","1.01 fold enrichment (6-mer frequency, TF over GST control)","1.35 fold enrichment (6-mer frequency, TF over GST control)","1.42 fold enrichment (6-mer frequency, TF over GST control)","1.35 fold enrichment (6-mer frequency, TF over GST control)"
CTCAGG,"1.09 fold enrichment (6-mer frequency, TF over GST control)","1.06 fold enrichment (6-mer frequency, TF over GST control)","1.06 fold enrichment (6-mer frequency, TF over GST control)","1.07 fold enrichment (6-mer frequency, TF over GST control)","1.05 fold enrichment (6-mer frequency, TF over GST control)","1.12 fold enrichment (6-mer frequency, TF over GST control)","1.15 fold enrichment (6-mer frequency, TF over GST control)",
CGGAAG,"3.68 fold enrichment (6-mer frequency, TF over GST control)","3.27 fold enrichment (6-mer frequency, TF over GST control)","2.79 fold enrichment (6-mer frequency, TF over GST control)","2.61 fold enrichment (6-mer frequency, TF over GST control)","2.16 fold enrichment (6-mer frequency, TF over GST control)","2.63 fold enrichment (6-mer frequency, TF over GST control)","3.01 fold enrichment (6-mer frequency, TF over GST control)","3.2 fold enrichment (6-mer frequency, TF over GST control)"
CCATAC,"1.16 fold enrichment (6-mer frequency, TF over GST control)","1.16 fold enrichment (6-mer frequency, TF over GST control)","1.13 fold enrichment (6-mer frequency, TF over GST control)","1.27 fold enrichment (6-mer frequency, TF over GST control)","1.14 fold enrichment (6-mer frequency, TF over GST control)","1.06 fold enrichment (6-mer frequency, TF over GST control)","1.06 fold enrichment (6-mer frequency, TF over GST control)","1.15 fold enrichment (6-mer frequency, TF over GST control)"
GATGCA,"1.12 fold enrichment (6-mer frequency, TF over GST control)","1.13 fold enrichment (6-mer frequency, TF over GST control)","1.17 fold enrichment (6-mer frequency, TF over GST control)","1.23 fold enrichment (6-mer frequency, TF over GST control)","1.19 fold enrichment (6-mer frequency, TF over GST control)","1 fold enrichment (6-mer frequency, TF over GST control)","1.16 fold enrichment (6-mer frequency, TF over GST control)","1.04 fold enrichment (6-mer frequency, TF over GST control)"
GCGTTT,"1.18 fold enrichment (6-mer frequency, TF over GST control)","1.09 fold enrichment (6-mer frequency, TF over GST control)","1.15 fold enrichment (6-mer frequency, TF over GST control)","1.13 fold enrichment (6-mer frequency, TF over GST control)","1.16 fold enrichment (6-mer frequency, TF over GST control)","1.11 fold enrichment (6-mer frequency, TF over GST control)","1.15 fold enrichment (6-mer frequency, TF over GST control)",
TGTCCG,"1.61 fold enrichment (6-mer frequency, TF over GST control)","1.61 fold enrichment (6-mer frequency, TF over GST control)","1.36 fold enrichment (6-mer frequency, TF over GST control)","1.41 fold enrichment (6-mer frequency, TF over GST control)","1.32 fold enrichment (6-mer frequency, TF over GST control)","1.29 fold enrichment (6-mer frequency, TF over GST control)","1.48 fold enrichment (6-mer frequency, TF over GST control)","1.6 fold enrichment (6-mer frequency, TF over GST control)"
CACACA,"1.18 fold enrichment (6-mer frequency, TF over GST control)","1.16 fold enrichment (6-mer frequency, TF over GST control)","1.07 fold enrichment (6-mer frequency, TF over GST control)","1.16 fold enrichment (6-mer frequency, TF over GST control)","1.1 fold enrichment (6-mer frequency, TF over GST control)","1.23 fold enrichment (6-mer frequency, TF over GST control)","1.09 fold enrichment (6-mer frequency, TF over GST control)","1.06 fold enrichment (6-mer frequency, TF over GST control)"
GCTACG,"1.16 fold enrichment (6-mer frequency, TF over GST control)","1.14 fold enrichment (6-mer frequency, TF over GST control)","1.12 fold enrichment (6-mer frequency, TF over GST control)","1.14 fold enrichment (6-mer frequency, TF over GST control)","1.41 fold enrichment (6-mer frequency, TF over GST control)","1.1 fold enrichment (6-mer frequency, TF over GST control)","1.19 fold enrichment (6-mer frequency, TF over GST control)","1.25 fold enrichment (6-mer frequency, TF over GST control)"
